This is an account of results in PubChem BioAssay AID540276 (National Center for Advancing Translational Sciences (NCATS), 2011).

“And” between values parts separate entries of the source, which are not always exact repeats. Equal values may be shown once. Among all 300,000 compounds or so, about 5,400 (1.8%) were called active. Roughly 28% stayed inconclusive and do not appear here. The call rests on the fitted dose curve; tested in HEK293 cells. The entries come from a sample that favours actives as a whole. Where a call stands in place of a potency, no number is given.
Potency means the concentration at half of the fitted maximal effect.

This experiment can be described thus: qHTS for inhibitors of binding or entry into cells for Marburg Virus. As to conditions: Marburg virus pseudotyped entry inhibition, cell reporter; series mostly up to 37.8 µM. (In general: In qHTS, concentration-response curves come from the screen itself.)
On to `CC(C)(C)c1ccc(Cn2nnc3c(=O)[nH]c(C4CCCN(C(=O)c5ccco5)C4)nc32)cc1` (configuration not stated), for which the Potency was 10 µM (active).
The result for `CC(=O)c1ccc(S(=O)(=O)Nc2ccc(-c3ccc4nncn4n3)cc2)cc1` reads “inactive”.
Next, `CCC(=O)Nc1ccc(S(=O)(=O)Nc2c(NC)c3ccccc3oc2=O)cc1`: “inactive”.
Next, `Cc1cc(NC(=O)CSc2ncc(C(F)(F)F)cc2Cl)no1`: “inactive”; `CCN(C(=O)COC(=O)c1c(C)nn(-c2ccccc2)c1Cl)c1c(N)n(Cc2ccccc2)c(=O)[nH]c1=O`: “inactive”.
As for `CC1(C)C(=O)CCC2(C)C1=CCC1C2C(=O)CC2(C)C1CCC2(O)C(=O)CO` (configuration not stated), the Potency result was “inactive”.
Next, `O=C(Nc1c[nH]c(=O)[nH]c1=O)OCc1ccccc1`: “inactive”; `COc1ccc(N2CC(NS(=O)(=O)c3ccc4ccccc4c3)CC2=O)cc1` (configuration not stated): “inactive”.
The result for `CC1(c2ccccc2)NC(=O)N(CC(=O)Nc2cc(Cl)ccc2N2CCOCC2)C1=O` (configuration not stated) reads “inactive”; that for `c1ccc(Nc2nc(N3CCOCC3)c3ccccc3n2)cc1`, 12.6 µM (active).
Consider `C=CCn1c(=O)n(C)c2c(=O)n(C)c(=O)n(C)c21`, for which the Potency result was “inactive”.
The result for `CCOC(=O)CCP(=O)(O)C(O)(c1ccccc1)c1ccccc1` reads “inactive”.
`O=C1OC(Cc2ccccc2)C(c2ccccc2)C1=O` (configuration not stated): the Potency entry was “inactive”.
Next, `Cc1c(Cl)c([N+](=O)[O-])nn1CC(=O)NCCCN1CCOCC1`: “inactive”; `CC(=O)Nc1ccc(Nc2ncnc3c2nnn3Cc2ccccc2Cl)cc1`: “inactive”.
Next, `N#Cc1ccc(C(c2nnnn2CCc2ccccc2)N2CCCCCC2)cc1` (configuration not stated): 20.6 µM (active); `CCc1ccc(NC(=O)CN2C(=O)C(c3ccccc3)=NC23CCCCCC3)cc1`: “inactive”.
Next, `Cc1cc(C(=O)N/N=C/c2ccccn2)c2ccccc2n1`: “inactive”; `Cc1ccc(OCC(=O)Oc2ccccc2[N+](=O)[O-])cc1`: “inactive”.
Regarding `Cc1cc(N2CCN(S(=O)(=O)c3ccc(C)c(C)c3)CC2)c2ccccc2n1`, the Potency was 16.4 µM (active).
Next, `CCOc1ccc(S(=O)(=O)Nc2ccc(S(=O)(=O)Nc3cc(OC)ccc3OC)cc2)cc1`: “inactive”.
On to `O=C(/C=C/c1cn(-c2ccccc2)nc1-c1ccc2c(c1)OCCO2)NCCCN1CCOCC1`, for which the Potency was 3.55 µM (active).
On to `CCCCn1c(N)c(N(CCC(C)C)C(=O)CC2OC(=O)c3ccccc32)c(=O)[nH]c1=O` (configuration not stated), for which the Potency entry was “inactive”.
The result for `O=C(COC(=O)c1ccc(Oc2ccccc2)cc1)Nc1nnc(-c2ccccc2)o1` reads “inactive”; that for `Cc1ccc(CN2CCNC(=O)C2CC(=O)NCc2csc(C(C)C)n2)cc1` (configuration not stated), “inactive”.
Next, `CN(C(=O)CC1C(=O)NCCN1Cc1ccc2ccccc2c1)C1CCOCC1` (configuration not stated): “inactive”.
The result for `COc1ccc(CCNC2=C(Cl)C(=O)N(Cc3ccccc3)C2=O)cc1OC` reads 11.2 µM (active).
Turning to `CN1CCN(CCNC(=O)Nc2ccccc2[N+](=O)[O-])CC1`, the Potency result is “inactive”.
As to `CCC(=O)Nc1ccccc1N1CCN(S(C)(=O)=O)CC1`, the Potency entry is “inactive”.
The result for `O=C(CC(=O)Nc1ccc(Cl)c(Cl)c1)N/N=C/c1ccc(O)cc1` reads “inactive”; that for `COc1cc2[nH]c(O)c(C=O)c2cc1OC`, “inactive”; that for `O=C(Cc1ccc(S(=O)(=O)N2CCOCC2)s1)NCCOc1ccccc1F`, “inactive”.
The result for `CCOc1ccc2[nH]c(=O)c(CN(Cc3nnnn3Cc3ccccc3)CC3CCCO3)cc2c1` (configuration not stated) reads “inactive”; that for `CC[C@H]1CN2CCc3cc(OC)c(OC)cc3[C@@H]2C[C@@H]1C[C@H]1NCCc2cc(OC)c(OC)cc21`, 224 nM (active) and 326 nM (active) and 103 nM (active); that for `Cc1ccc(Nc2ccc(C(N)=O)cc2[N+](=O)[O-])cc1`, “inactive”.
As to `COC(=O)c1ccc(CSc2nc3ccccc3c(=O)n2-c2cccc(OC)c2)o1`, the Potency result was “inactive”.
Next, `S=C(NCCc1ccccc1)Nc1ccccc1`: “inactive”; `NCCCCCC(=O)N/N=C/c1ccc2nccnc2c1`: 2.82 µM (active).
As to `COc1cc(/C=C2\SC(=S)N(Nc3ncc(C(F)(F)F)cc3Cl)C2=O)cc(OC)c1OC`, the Potency result was “inactive”.
Next, `CN(C)c1ccc(NC(=S)N(CCc2ccccc2)C2CC(=O)N(c3c(Cl)cccc3Cl)C2=O)cc1` (configuration not stated): 4.47 µM (active); `CN(Cc1ccccc1)C(=O)C(=O)c1cn(CC(=O)N2CCCC2)c2ccccc12`: “inactive”; `Cc1cc(Nc2ccccc2)nc(N)n1`: “inactive”.
Regarding `O=S(=O)(Nc1ccccc1)c1ccc(NS(=O)(=O)c2cccs2)cc1`, the Potency result was “inactive”.
In the case of `COc1ccc(S(=O)(=O)NCc2cccnc2)cc1NC(=O)c1ccc(C)cc1`, the Potency entry was “inactive”.
Next, `O=C(CCCCCNC(=O)c1ccccc1)N/N=C/c1ccccc1`: “inactive”; `C=CCNC(=O)C1CC2c3ccccc3C1c1ccccc12` (configuration not stated): “inactive”.
The result for `Cc1cccc(-n2c(SCC(N)=O)nc3c(c2=O)C2(CCCCC2)Cc2ccccc2-3)c1` reads 4.47 µM (active); that for `CN(CC(=O)NCCc1ccc(S(N)(=O)=O)cc1)CC(=O)Nc1ccc(Cl)cc1`, “inactive”; that for `CCCC(=O)Nc1ccc(C(=O)N/N=C/c2ccc[nH]2)cc1`, 7.08 µM (active).
Next, `Cc1ccc(NC(=O)c2ccccn2)cc1S(=O)(=O)N1CCOCC1`: “inactive”; `CCOc1ccc2nc(N(CCN(C)C)C(=O)c3ccc4ccccc4c3)sc2c1`: “inactive”.
`COC(=O)CC=C[C@@H](C)[C@@H](C=NOC[C@H]1O[C@H](c2ccccc2)C=C[C@H]1Oc1ccc(OC)cc1)N[S+](=O)([O-])c1ccc(C)cc1`: the Potency result is “inactive”.
For `CCCCn1c(N)c(N(CC(C)C)C(=O)c2ccc(Br)o2)c(=O)[nH]c1=O`, the Potency entry is “inactive”.
The result for `O=C(NC(Cc1ccccc1)C(=O)N1CCCC(C(F)(F)F)C1)c1ccccc1` (configuration not stated) reads “inactive”; that for `COc1ccc(C(=O)NC2CC2)cc1OC1CCN(Cc2cnn(C)c2)CC1`, “inactive”; that for `CCN(CC)CCOc1ccc2c(c1)C(=NNC(=O)c1ccccn1)c1cc(OCCN(CC)CC)ccc1-2`, 10.3 µM (active).
The result for `COc1ccc(Cc2nc3ccc(C(=O)NCC4CCOCC4)cc3o2)cc1OC` reads “inactive”; that for `S=c1[nH]nc(-c2cccnc2)n1/N=C/C(Cl)=C\c1ccccc1`, “inactive”.
As to `Cc1cc(Br)ccc1NC(=O)CN(C)C(=O)CN1C(=O)NC2(CCCC2)C1=O`, the Potency entry is “inactive”.
The result for `O=C(c1cc2cc(Br)cc(Br)c2oc1=O)N1CCOCC1` reads “inactive”; that for `O=C(c1ccc2c(c1)N(Cc1ccc(F)cc1)C(=O)c1ccccc1S2(=O)=O)N1CCN(c2ccccn2)CC1`, 5.01 µM (active) and 3.16 µM (active).
Next, `Cc1ccc(C)c(NC(=O)CN(C)C(=O)COc2ccc3ccccc3c2)c1`: “inactive”.
`Cc1nnc(SCC(=O)N2c3ccccc3C(C)(c3ccc(Cl)cc3)CC2(C)C)s1` (configuration not stated): the Potency was 10 µM (active).
Next, `O=C(NNC(=O)C(O)c1ccccc1)NC1CCCCC1` (configuration not stated): “inactive”.
The result for `O=[N+]([O-])c1ccc(S(=O)(=O)Nc2cccc(-c3ccc(N4CCCC4)nn3)c2)cc1` reads “inactive”; that for `c1cnc(NC2C3CC4CC(C3)CC2C4)nc1` (configuration not stated), “inactive”.
Next, `CC(=O)c1c(C)[nH]c(C(=O)COC(=O)c2cccs2)c1C`: “inactive”; `NC(N)=N/N=C/c1ccc(OCc2ccc(Cl)cc2Cl)cc1`: 10.3 µM (active).
Consider `O=C(COC(=O)Cc1c[nH]c2ccccc12)NCCc1ccccc1`, for which the Potency entry is “inactive”.
The result for `O=C(CN1CCN(c2ccccc2)CC1)Nc1ccc(F)cc1` reads “inactive”; that for `COc1cc(C=NNC(=O)c2cccnc2)ccc1OC(=O)c1ccccc1F`, “inactive”.
The result for `COc1cc2c(cc1OC)CN(CC(=O)Nc1ccc(F)cc1)CC2` reads “inactive”.
The result for `COc1ccc(N=C2C=CC(=O)O2)cc1` reads “inactive”; that for `CCOc1ccc(-c2nnc(-c3ccco3)o2)cc1`, 6.51 µM (active).
Turning to `CCCC(O)(c1ccccc1)C(c1ccccc1)c1ccccn1` (configuration not stated), the Potency result is “inactive”.
Next, `Cc1ccc2[nH]c(=O)c(CC=C(Cl)Cl)c(C)c2c1`: “inactive”; `CCc1noc(C)c1C(=O)N1CCCC(N2CCN(c3ccc(F)cc3)CC2)C1` (configuration not stated): “inactive”; `Cc1ccc(C)c(NS(=O)(=O)c2ccc(OCC(=O)NCc3cccnc3)cc2)c1`: “inactive”.
Next, `CC(NCc1ccccc1OC1CCCC1)c1ccccc1` (configuration not stated): 7.94 µM (active); `CCC(=O)N(Cc1ccccc1)c1ccccn1`: “inactive”; `O=C(COC(=O)c1cccc(Cl)c1)NC(=O)NCc1ccccc1`: “inactive”.
Turning to `COc1cccc(NC(=O)CN(C)S(=O)(=O)c2ccc(C)cc2)c1`, the Potency result is “inactive”.
As to `Cc1ccccc1-n1cc(CNC(=O)C2CCC(=O)N(C3CC3)C2)cn1` (configuration not stated), the Potency entry is “inactive”.
The result for `CC1CN(CCCOc2ccccc2-c2ccccc2)CC(C)O1` (configuration not stated) reads “inactive”; that for `O=C(Nc1ccc(Cl)c(Cl)c1)c1ccccc1NC(=O)C1CC=CCC1C(=O)O` (configuration not stated), “inactive”.
In the case of `Cc1ccc(NC(=O)CSC2=C(C#N)[C@H](c3ccc4c(c3)OCO4)CC(=O)N2)cc1C`, the Potency entry is “inactive”.
The result for `CC(C)C(c1nnnn1CCc1ccccc1)N1CCN(C(=O)c2ccco2)CC1` (configuration not stated) reads “inactive”; that for `CCn1cc(C(=O)O)c(=O)c2c1N=C(C)CC2`, “inactive”.
The result for `CCN(CC(=O)Nc1c(F)cccc1F)C(=O)Cc1cccs1` reads “inactive”; that for `Oc1ccc2ccccc2c1C=Nc1ccccc1`, “inactive”; that for `NS(=O)(=O)c1cccc(NC(=O)COC(=O)c2cc([N+](=O)[O-])ccc2N2CCCC2)c1`, “inactive”.
The result for `COc1ccc(CCNC(=O)CCCn2c(=O)c3ccccc3n(Cc3ccc(F)cc3Cl)c2=O)cc1OC` reads “inactive”; that for `Cn1c(COc2ccccc2C(C)(C)C)nc2ccccc21`, “inactive”.
In the case of `CCOc1ccc(CN2CCCN(C)CC2)cc1`, the Potency result is “inactive”.
The result for `Cc1ccccc1N1CC(C(=O)Nc2nnc(SCCC3OCCO3)s2)CC1=O` (configuration not stated) reads “inactive”.
As for `COc1ccc(N2CC(C(=O)N[C@@H](C)C(=O)N3CCCCC3)CC2=O)cc1` (some centres not stated), the Potency entry was “inactive”.
For `CCOc1ccc(NC(=O)c2cn(C3CCCCC3)c(=O)c3c2c2ccccc2n3C)cc1`, the Potency result is “inactive”.
The result for `Cc1ccc(CNC(=O)C(=O)c2cn(CC(=O)N3CCCC3)c3ccccc23)cc1` reads “inactive”.
The result for `COc1cc(/C=N\Nc2nc(-c3cccs3)c(NC(C)=O)s2)ccc1O` reads “inactive”; that for `COc1ccc(N2CCN(CCNC(=O)Nc3cc(Cl)ccc3Cl)CC2)cc1`, “inactive”; that for `COc1ccc2c(c1O)-c1cccc3c1[C@@H](C2)N(C)CC3`, 1 µM (active).
Next, `O=C1c2ccccc2C(=O)C1C(=O)C1CC1`: “inactive”.
